We go through 37 compounds from PubChem BioAssay (NCI).

“And” between values parts separate entries of the source, which are not always exact repeats. Identical values can stand only once. The panel holds about 79,000 compounds, 15% with a hit somewhere; the sample as a whole holds those more often. The source holds several records for some structures; these can differ, active in one and inactive in another. The source made the active and inactive calls. Rule as the data show it: active = growth inhibition above about 70%; inactive = the rest.

A short description of one experiment: NCI Yeast Anticancer Drug Screen. Data for the rad50 strain (AID 155).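 Also: 0% = growth of vehicle-only cultures of the same strain.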 As to conditions: S. cerevisiae rad50 strain growth inhibition; at 50.0 µM (retest, dose inferred, filed as 5.0); stronger effect = higher value. The method in brief:
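Growth of the mutant yeast was measured after compound exposure and referenced to vehicle-treated cultures.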
In the case of `OCC1OC(n2cnc3c(=S)nc[nH]c32)C(O)C1O` (centres undefined), the growth inhibition is -13% (inactive).
Still for that read-out and setting: the value for `CCOC(=O)C(C(=O)c1ccccc1)C(=O)c1ccccc1` was 85% (active).
Still for that read-out and setting: the value for `COC1/C=C\C=C(/C)C(=O)Nc2cc3nc4ccc(Br)cc4oc-3c(c2=O)CC(C)CC(OC)C(O)C(C)/C=C(\C)C1OC(N)=O` (centres undefined) was 97% (active); that for `Nc1ccc([N+](=O)[O-])c(S(=O)(=O)O)c1` was -143% (inactive); that for `CCOc1ccc2ccccc2c1C(Cc1ccc(Cl)cc1)NCCO` (centres undefined) was -1% (inactive).
As for `O=C1C(=Cc2ccc(O)cc2)N=C(c2ccccc2)N1n1c(-c2ccccc2)nc2ccccc2c1=O`, the growth inhibition is 39% (inactive).
The same measure, in the same setting: the value for `Cc1nc2ccccc2cc1CCl` was 91% (active).
`Cc1cc(NS(=O)(=O)c2ccc(N=Nc3cc(N=Nc4ccc(S(=O)(=O)Nc5cc(C)nc(C)n5)cc4)c4c(NC(=O)C(Cl)Cl)cccc4c3OC(=O)C(Cl)Cl)cc2)nc(C)n1` (tested in a mixture with another compound): the growth inhibition is 76% (active).
Still for that read-out and setting: the value for `CCCCCCN(CCCCCC)C(=O)C1=C(C)NC(C)=C(C(=O)N(CCCCCC)CCCCCC)C1` was 15% (inactive).
On the same count and under the same terms, then `O=[N+]([O-])Cc1cnc2nncn2n1`, with 96% (active); and `COc1ccc(N/N=C(\CCN(C)C)c2ccccc2)cc1`, with 51% (inactive).
As to `O=C(O)/C(=C(/c1ccccc1)c1ccc(Cl)cc1)c1ccccc1`, the growth inhibition is 98% (active).
The same measure, in the same setting: the value for `c1ccc([P+](CCCCCCCC[P+](c2ccccc2)(c2ccccc2)c2ccccc2)(c2ccccc2)c2ccccc2)cc1` was 98% (active).
The same measure, in the same setting: then `OCCNc1nc(NCCO)c2nc(-c3ccccc3)c(-c3ccccc3)nc2n1`, with 61% (inactive) and 43% (inactive); and `OC(c1ccccc1)(c1ccccc1)c1ccccc1` (tested in a mixture with another compound), with 94% (active); and `CC(=O)Nc1c(Cl)c(Cl)c2c(c1Cl)Cc1cc(Cl)ccc1-2`, with 99% (active).
Same read-out and setting: then `Cc1cc(C)nc(NS(=O)(=O)c2ccc(Nc3c4ccccc4nc4c(C(=O)NCCCN(CCO)CCO)cccc34)cc2)n1`, with 20% (inactive); and `CCn1c2ccccc2c2ccc(N=Cc3ccc(N(C)C)cc3)cc21`, with 78% (active).
`O=C(C(=Cc1ccccc1)C(=O)c1ccccc1)c1ccccc1`: the growth inhibition is 92% (active).
On the same count and under the same terms, then `c1ccc(C2=NC(c3ccccc3)=NS(S3=NC(c4ccccc4)=NC(c4ccccc4)=N3)=N2)cc1` (centres undefined), with 94% (active); and `Nc1nc(-c2ccccn2)cc2ccccc12`, with 63% (inactive); and `CCN(CC)CCCn1c2cc(=O)c(=O)cc-2[nH]c2cc(C)ccc21`, with 58% (inactive).
Still for that read-out and setting: then `COc1cc(O)ccc1C(=S)SC`, with 78% (active).
Take `O=[N+]([O-])C1=C(c2ccccc2)SC=C(c2ccccc2)S1`: the growth inhibition was 13% (inactive) and -6% (inactive).
The same measure, in the same setting: the value for `N#CC1(C2SCCS2=O)C2=C(C(=O)c3ccccc3C2=O)N2CCCC21` (centres undefined) was 56% (inactive).
On the same count and under the same terms, then `O=C1C=CC(=O)C(C2OC(=O)C(Br)=C2Br)=C1` (centres undefined), with 18% (inactive).
Still for that read-out and setting: the value for `CN1CCN(CCCN2c3ccccc3Sc3ccc(C(F)(F)F)cc32)CC1` was 98% (active) and 94% (active); that for `Cc1ccc(S(=O)(=O)C23C(N=NC2(C)C)C3(C)C)cc1` (centres undefined) was 3% (inactive).
Consider `COC(=O)C(=O)C(C(=O)C(c1ccccc1)c1ccccc1)c1nc2n(c1O)/C(=N/C(=O)Nc1ccc(Cl)cc1)N=N2` (centres undefined), for which the growth inhibition was 41% (inactive).
On the same count and under the same terms, the value for `O=C(O)c1ccc2c(c1)Cc1cc([N+](=O)[O-])ccc1-2` was 88% (active); that for `O=c1[nH]c2cc([N+](=O)[O-])ccc2nc1/C=C(\O)c1ccc([N+](=O)[O-])cc1` was 86% (active); that for `c1ccc(C(c2ccccc2)n2ccnc2)cc1` was -13% (inactive).
Same read-out and setting: the value for `c1ccc2c(c1)CNc1ccccc1-2` was 58% (inactive); that for `COC(=O)c1nnn(-c2ccc(S(N)(=O)=O)cc2)c1N` was -16% (inactive); that for `COC(=O)c1ccc(O)c(OC)c1` was -5% (inactive).
On the same count and under the same terms, then `O=c1[nH]c(SCc2c(Cl)c(Cl)c(Cl)c(Cl)c2Cl)nc(=S)[nH]1`, with 76% (active); and `Cc1nc2c(ccc3[nH]c4ccccc4c32)s1`, with 99% (active).

The same experiment, now with this note: S. cerevisiae rad50 strain growth inhibition; at 50.0 µM; stronger effect = higher value.
On to `OCC1OC(n2cnc3c(=S)nc[nH]c32)C(O)C1O` (centres undefined), for which the growth inhibition is -0.9% (inactive) and -2.3% (inactive).
In the case of `CCOC(=O)C(C(=O)c1ccccc1)C(=O)c1ccccc1`, the growth inhibition was -24.3% (inactive) and 90.8% (active).
For `COC1/C=C\C=C(/C)C(=O)Nc2cc3nc4ccc(Br)cc4oc-3c(c2=O)CC(C)CC(OC)C(O)C(C)/C=C(\C)C1OC(N)=O` (centres undefined), the growth inhibition was 89.2% (active).
On the same count and under the same terms, then `Nc1ccc([N+](=O)[O-])c(S(=O)(=O)O)c1`, with 60.8% (inactive) and -0.9% (inactive); and `CCOc1ccc2ccccc2c1C(Cc1ccc(Cl)cc1)NCCO` (centres undefined), with 89.3% (active).
As to `O=C1C(=Cc2ccc(O)cc2)N=C(c2ccccc2)N1n1c(-c2ccccc2)nc2ccccc2c1=O`, the growth inhibition was 71% (active).
On to `Cc1nc2ccccc2cc1CCl`, for which the growth inhibition was 82.5% (active).
On the same count and under the same terms, the value for `Cc1cc(NS(=O)(=O)c2ccc(N=Nc3cc(N=Nc4ccc(S(=O)(=O)Nc5cc(C)nc(C)n5)cc4)c4c(NC(=O)C(Cl)Cl)cccc4c3OC(=O)C(Cl)Cl)cc2)nc(C)n1` (tested in a mixture with another compound) was 29.9% (inactive) and 73.2% (active); that for `CCCCCCN(CCCCCC)C(=O)C1=C(C)NC(C)=C(C(=O)N(CCCCCC)CCCCCC)C1` was 56.4% (inactive).
Same read-out and setting: the value for `O=[N+]([O-])Cc1cnc2nncn2n1` was 86.3% (active); that for `COc1ccc(N/N=C(\CCN(C)C)c2ccccc2)cc1` was 80.7% (active); that for `O=C(O)/C(=C(/c1ccccc1)c1ccc(Cl)cc1)c1ccccc1` was 98.2% (active) and 89.3% (active).
On the same count and under the same terms, the value for `c1ccc([P+](CCCCCCCC[P+](c2ccccc2)(c2ccccc2)c2ccccc2)(c2ccccc2)c2ccccc2)cc1` was 88.5% (active); that for `OCCNc1nc(NCCO)c2nc(-c3ccccc3)c(-c3ccccc3)nc2n1` was -2.2% (inactive) and 58% (inactive).
`OC(c1ccccc1)(c1ccccc1)c1ccccc1` (tested in a mixture with another compound): the growth inhibition is 10.7% (inactive) and 96.7% (active).
As for `CC(=O)Nc1c(Cl)c(Cl)c2c(c1Cl)Cc1cc(Cl)ccc1-2`, the growth inhibition is 98.2% (active).
Still for that read-out and setting: then `Cc1cc(C)nc(NS(=O)(=O)c2ccc(Nc3c4ccccc4nc4c(C(=O)NCCCN(CCO)CCO)cccc34)cc2)n1`, with 45% (inactive); and `CCn1c2ccccc2c2ccc(N=Cc3ccc(N(C)C)cc3)cc21`, with 61.6% (inactive).
Still for that read-out and setting: then `O=C(C(=Cc1ccccc1)C(=O)c1ccccc1)c1ccccc1`, with 86.5% (active) and 21.2% (inactive); and `c1ccc(C2=NC(c3ccccc3)=NS(S3=NC(c4ccccc4)=NC(c4ccccc4)=N3)=N2)cc1` (centres undefined), with 74.7% (active).
Consider `Nc1nc(-c2ccccn2)cc2ccccc12`, for which the growth inhibition is -2.25% (inactive).
Still for that read-out and setting: the value for `CCN(CC)CCCn1c2cc(=O)c(=O)cc-2[nH]c2cc(C)ccc21` was 10.4% (inactive); that for `COc1cc(O)ccc1C(=S)SC` was 85% (active).
On the same count and under the same terms, the value for `O=[N+]([O-])C1=C(c2ccccc2)SC=C(c2ccccc2)S1` was 24% (inactive) and 71.5% (active).
`N#CC1(C2SCCS2=O)C2=C(C(=O)c3ccccc3C2=O)N2CCCC21` (centres undefined): the growth inhibition was 76.8% (active).
On the same count and under the same terms, the value for `O=C1C=CC(=O)C(C2OC(=O)C(Br)=C2Br)=C1` (centres undefined) was 6.95% (inactive).
Still for that read-out and setting: the value for `CN1CCN(CCCN2c3ccccc3Sc3ccc(C(F)(F)F)cc32)CC1` was 98.8% (active) and 83.9% (active).
Still for that read-out and setting: then `Cc1ccc(S(=O)(=O)C23C(N=NC2(C)C)C3(C)C)cc1` (centres undefined), with -4.7% (inactive).
Turning to `COC(=O)C(=O)C(C(=O)C(c1ccccc1)c1ccccc1)c1nc2n(c1O)/C(=N/C(=O)Nc1ccc(Cl)cc1)N=N2` (centres undefined), the growth inhibition was 76.6% (active).
The same measure, in the same setting: then `O=C(O)c1ccc2c(c1)Cc1cc([N+](=O)[O-])ccc1-2`, with 70.1% (active); and `O=c1[nH]c2cc([N+](=O)[O-])ccc2nc1/C=C(\O)c1ccc([N+](=O)[O-])cc1`, with 54.2% (inactive) and -3.6% (inactive).
Still for that read-out and setting: then `c1ccc(C(c2ccccc2)n2ccnc2)cc1`, with 76.2% (active).
Same read-out and setting: then `c1ccc2c(c1)CNc1ccccc1-2`, with 48% (inactive); and `COC(=O)c1nnn(-c2ccc(S(N)(=O)=O)cc2)c1N`, with 36.6% (inactive); and `COC(=O)c1ccc(O)c(OC)c1`, with -25.2% (inactive).
`O=c1[nH]c(SCc2c(Cl)c(Cl)c(Cl)c(Cl)c2Cl)nc(=S)[nH]1`: the growth inhibition is 54.1% (inactive).
Same read-out and setting: the value for `Cc1nc2c(ccc3[nH]c4ccccc4c32)s1` was 90.8% (active).
